Compounds without any hit were thinned out: in the full panel of roughly 79,000, 15% have a hit. Unmarked numbers belong to inactive results. The source made the active and inactive calls. No stated cut-off is given here; in the data, active means growth inhibition above about 70%; inactive means the rest.

Assay [1] in a line: NCI Yeast Anticancer Drug Screen. Data for the rad50 strain (AID 155).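 Further: 0% = growth of vehicle-only cultures of the same strain.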 As to conditions: S. cerevisiae rad50 strain growth inhibition, active compounds read high. Summed up: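 Genetically altered yeast (DNA repair pathway); compound treatment; growth inhibition vs vehicle ctrl.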
Assay [2] in a line: NCI Yeast Anticancer Drug Screen. Data for the mec2-1 strain (AID 157). As to conditions: S. cerevisiae mec2-1 strain, active compounds read high. Summed up:
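Vehicle-treated cultures served as reference for growth inhibition of compound-exposed mec2-1 yeast.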

The nature of assay [3]: NCI Yeast Anticancer Drug Screen. Data for the sgs1 mgt1 strain (AID 161).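 Further: 0% = growth of cultures given vehicle only.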 As to conditions: S. cerevisiae sgs1 mgt1 strain, active compounds read high. Summed up: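 Mutant yeast exposed to compound; growth scored against vehicle-only wells.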
The nature of assay [4]: NCI Yeast Anticancer Drug Screen. Data for the cln2 rad14 strain (AID 165).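 Further: 0% = growth equal to vehicle treated cultures.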 As to conditions: S. cerevisiae cln2 rad14 strain, active compounds read high. In short, it runs like this: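 Each compound was tested on cln2 rad14 yeast. Inhibition of growth was calculated against vehicle-exposed controls.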
Assay [5] is described as follows: NCI Yeast Anticancer Drug Screen. Data for the bub3 strain (AID 167). As to conditions: S. cerevisiae bub3 mutant strain, active compounds read high. Summed up:
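Yeast carrying a defined mutation is treated with each compound, and growth is compared with that of vehicle-exposed cells to give inhibition.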

Assay [6] in a line: NCI Yeast Anticancer Drug Screen. Data for the mlh1 rad18 strain (AID 175). As to conditions: S. cerevisiae mlh1 rad18 strain growth inhibition, active compounds read high. In short, it runs like this:
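Vehicle-treated cultures served as the reference for growth inhibition in a yeast strain carrying DNA damage repair alterations exposed to each compound.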

Where [7] appears, read: at 5.0 µM (retest, dose inferred, filed as 0.5).
Where [8] appears, read: at 50.0 µM (retest, dose inferred, filed as 5.0).

Regarding `COc1ccc2nc3cc(Cl)ccc3c(NCCCCCN3CCCCC3)c2c1`, the growth inhibition in assay [1] (setting [7]) is -3%; in assay [1] (setting [8]), 70% (active); in assay [1] (at 50.0 µM) it was 77.6% (active); in assay [2] (setting [7]), -3%; in assay [2] (setting [8]), 31%; in assay [2] (at 50.0 µM), 39%. Also, the growth inhibition in assay [3] (setting [7]) was -7%; in assay [3] (setting [8]) it was 26%; in assay [3] (at 50.0 µM), 47.1%; in assay [4] (setting [7]), 1%; in assay [4] (setting [8]), 45%; in assay [4] (at 50.0 µM), 63%. Moreover, the growth inhibition in assay [5] (setting [7]) is -4%; in assay [5] (setting [8]) it was 4%; in assay [5] (at 50.0 µM), 59.4%; in assay [6] (setting [7]) it was 0%; in assay [6] (setting [8]) it was 47%; in assay [6] (at 50.0 µM), 59.9%.

As to `CC(=O)c1ccc2c(c1)CCc1ccccc1-2`, the growth inhibition in assay [1] (setting [7]) is 2%; in assay [1] (setting [8]), 85% (active); in assay [1] (at 50.0 µM) it was 12.5%; in assay [2] (setting [7]) it was -33%; in assay [2] (setting [8]), 49%; in assay [2] (at 50.0 µM) it was -8.9%. For the same compound, the growth inhibition is 2% in assay [3] (setting [7]); 55% in assay [3] (setting [8]); 36.1% in assay [3] (at 50.0 µM); 2% in assay [4] (setting [7]); 8% in assay [4] (setting [8]); 52.5% in assay [4] (at 50.0 µM). Also, the growth inhibition is 45% in assay [5] (setting [7]); 89% (active) in assay [5] (setting [8]); 30.4% in assay [5] (at 50.0 µM); 1% in assay [6] (setting [7]); 79% (active) in assay [6] (setting [8]); 15.9% in assay [6] (at 50.0 µM).

As for `Nc1ccc(C(=O)/C=C/c2ccccc2)cc1`, the growth inhibition in assay [1] (setting [7]) was 6%; in assay [1] (setting [8]), 57%; in assay [1] (at 50.0 µM) it was 67.8%; in assay [2] (setting [7]), 12%; in assay [2] (setting [8]) it was 58%; in assay [2] (at 50.0 µM), 85.3% (active). Besides, the growth inhibition in assay [3] (setting [7]) is 11%; in assay [3] (setting [8]), 75% (active); in assay [3] (at 50.0 µM), 78.1% (active); in assay [4] (setting [7]), 4%; in assay [4] (setting [8]) it was 21%; in assay [4] (at 50.0 µM), 8.95%. The growth inhibition in assay [5] (setting [7]) was 5%; in assay [5] (setting [8]) it was 81% (active); in assay [5] (at 50.0 µM) it was 94.5% (active); in assay [6] (setting [7]) it was 4%; in assay [6] (setting [8]), 53%; in assay [6] (at 50.0 µM), 96.3% (active).

With `c1ccc(-c2cc3cc4ccccc4cn3c2)cc1`, the growth inhibition is 58% in assay [1] (setting [7]); 93% (active) in assay [1] (setting [8]); 83.8% (active) in assay [1] (at 50.0 µM); 43% in assay [2] (setting [7]); 94% (active) in assay [2] (setting [8]); 83.8% (active) in assay [2] (at 50.0 µM). Besides, the growth inhibition in assay [3] (setting [7]) is 52%; in assay [3] (setting [8]), 97% (active); in assay [3] (at 50.0 µM), 88.8% (active); in assay [4] (setting [7]) it was 35%; in assay [4] (setting [8]), 84% (active); in assay [4] (at 50.0 µM) it was 82.8% (active). Further, the growth inhibition in assay [5] (setting [7]) was 53%; in assay [5] (setting [8]), 97% (active); in assay [5] (at 50.0 µM), 86.3% (active); in assay [6] (setting [7]), 61%; in assay [6] (setting [8]) it was 95% (active); in assay [6] (at 50.0 µM) it was 86.7% (active).

`CCCCCCCCCCCC(=O)OC(C)C(=O)NCCCC` (stereo unspecified): the growth inhibition in assay [1] (setting [7]) is 0%; in assay [1] (setting [8]), 21%; in assay [1] (at 50.0 µM), -18.2%; in assay [2] (setting [7]), 0%; in assay [2] (setting [8]), 18%; in assay [2] (at 50.0 µM), 13.6%. Also, the growth inhibition was 2% in assay [3] (setting [7]); 68% in assay [3] (setting [8]); -2.05% in assay [3] (at 50.0 µM); -2% in assay [4] (setting [7]); -3% in assay [4] (setting [8]); 26.4% in assay [4] (at 50.0 µM). The growth inhibition in assay [5] (setting [7]) is -1%; in assay [5] (setting [8]) it was 9%; in assay [5] (at 50.0 µM) it was -5.95%; in assay [6] (setting [7]) it was -17%; in assay [6] (setting [8]), 32%; in assay [6] (at 50.0 µM), 75.2% (active).

`COc1ccc(C(OCC2OC(n3ccc(NC(=O)c4ccccc4)nc3=O)C(O)C2O)(c2ccccc2)c2ccccc2)cc1` (stereo unspecified): the growth inhibition was 56% in assay [1] (setting [7]); 91% (active) in assay [1] (setting [8]); 68.7% in assay [1] (at 50.0 µM); 23% in assay [2] (setting [7]); 91% (active) in assay [2] (setting [8]); 98.2% (active) in assay [2] (at 50.0 µM). In addition, the growth inhibition in assay [3] (setting [7]) was 36%; in assay [3] (setting [8]), 83% (active); in assay [3] (at 50.0 µM), 56.4%; in assay [4] (setting [7]) it was 76% (active); in assay [4] (setting [8]) it was 96% (active); in assay [4] (at 50.0 µM), 84.8% (active). The growth inhibition in assay [5] (setting [7]) is 52%; in assay [5] (setting [8]), 90% (active); in assay [5] (at 50.0 µM) it was 98.5% (active); in assay [6] (setting [7]), 62%; in assay [6] (setting [8]), 90% (active); in assay [6] (at 50.0 µM) it was 84.2% (active).

Turning to `COc1ccc2nc3cc([N+](=O)[O-])ccc3c(NNc3ccccc3)c2c1`, the growth inhibition in assay [1] (setting [7]) was -2%; in assay [1] (setting [8]) it was -5%; in assay [1] (at 50.0 µM), 62.2%; in assay [2] (setting [7]) it was 5%; in assay [2] (setting [8]), -4%; in assay [2] (at 50.0 µM), 1.7%. Further, the growth inhibition in assay [3] (setting [7]) was -2%; in assay [3] (setting [8]) it was -13%; in assay [3] (at 50.0 µM), 49.1%; in assay [4] (setting [7]), 3%; in assay [4] (setting [8]), -12%; in assay [4] (at 50.0 µM), 29.7%. Moreover, the growth inhibition is 3% in assay [5] (setting [7]); 6% in assay [5] (setting [8]); 5% in assay [5] (at 50.0 µM); 0% in assay [6] (setting [7]); -11% in assay [6] (setting [8]); 60.8% in assay [6] (at 50.0 µM).

These data come from PubChem BioAssay (NCI).
